Several values for one entry are separate records, joined by “and”; a condition that tells them apart may be missing. Equal values may be shown once. Screen size: about 5,500 compounds; about 2,000 (36%) were called active. Not shown: some 18% with an inconclusive outcome. Cut-off read from the data, not from the text of the source: active = normalized growth mostly below about 0.91 (no sharp cut-off); inconclusive = no clear call, values can overlap the other calls; inactive = mostly above about 0.92. The list shows a part of the results.
Assay: chemical genetic growth profiling, strain panel (AID 1159580);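 note: tested at 20 µM; growth read once vehicle control cultures reached saturation at 30 °C; 1 = growth at the plate median or of vehicle wells; lower values mean less growth of the strain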
Details: S. cerevisiae deletion strains, growth OD

Measured: normalized growth

CC(C)(O)[C@@H]1[C@H]2OC(=O)[C@@H]1[C@]1(O)C[C@H]3O[C@]34C(=O)O[C@H]2[C@]14C
inactive: locus YAL013W, strain DEP1, stronger effect = lower value 1 | locus YAL021C, strain ccr4, stronger effect = lower value 1.01 | locus YAL026C, strain drs2, stronger effect = lower value 1.01 | locus YAL030W, strain snc1, stronger effect = lower value 1 | locus YBL061C, strain skt5, stronger effect = lower value 1 | locus YBR009C, strain hhf1, stronger effect = lower value 0.998 | locus YBR021W, strain FUR4, stronger effect = lower value 1 | locus YBR023C, strain chs3, stronger effect = lower value 1.01 | locus YBR171W, strain sec66, stronger effect = lower value 0.99 | locus YBR229C, strain ROT2, stronger effect = lower value 1 | locus YBR231C, strain swc5, stronger effect = lower value 0.991 | locus YBR279W, strain paf1, stronger effect = lower value 1.01 | locus YCL011C, strain gbp2, stronger effect = lower value 1.01 | locus YCL016C, strain dcc1, stronger effect = lower value 1.01 | locus YCL029C, strain bik1, stronger effect = lower value 1.01 | locus YCL061C, strain MRC1, stronger effect = lower value 1 | locus YCL069W, strain vba3, stronger effect = lower value 1.01 | locus YCR088W, strain abp1, stronger effect = lower value 1 | locus YDL005C, strain med2, stronger effect = lower value 0.988 | locus YDL035C, strain GPR1, stronger effect = lower value 1 | locus YDL040C, strain nat1, stronger effect = lower value 1 | locus YDL074C, strain BRE1, stronger effect = lower value 1.02 | locus YDL101C, strain DUN1, stronger effect = lower value 1.01 | locus YDL134C, strain PPH21, stronger effect = lower value 1 | locus YDL185W, strain tfp1, stronger effect = lower value 1.01 | locus YDL192W, strain arf1, stronger effect = lower value 1.02 | locus YDR001C, strain nth1, stronger effect = lower value 1.01 | locus YDR069C, strain doa4, stronger effect = lower value 1.01 | locus YDR101C, strain arx1, stronger effect = lower value 1 | locus YDR137W, strain rgp1, stronger effect = lower value 1 | locus YDR150W, strain NUM1, stronger effect = lower value 1 | locus YDR159W, strain sac3, stronger effect = lower value 0.993 | locus YDR162C, strain NBP2, stronger effect = lower value 1.01 | locus YDR195W, strain ref2 0.988 | locus YDR297W, strain sur2, stronger effect = lower value 0.993 | locus YDR318W, strain mcm21, stronger effect = lower value 1.01 | locus YDR334W, strain swr1, stronger effect = lower value 1.02 | locus YDR335W, strain msn5, stronger effect = lower value 1 | locus YDR388W, stronger effect = lower value 1.02 | locus YDR392W, strain spt3, stronger effect = lower value 0.939 | locus YDR502C, strain sam2, stronger effect = lower value 1.03 | locus YEL003W, strain gim4, stronger effect = lower value 1 | locus YEL037C, strain rad23, stronger effect = lower value 1.02 | locus YEL061C, strain CIN8 (second series), stronger effect = lower value 1.01 | locus YEL061C, strain CIN8, stronger effect = lower value 1 | locus YER015W, strain faa2, stronger effect = lower value 1.01 | locus YER016W, strain bim1, stronger effect = lower value 0.997 | locus YER110C, stronger effect = lower value 1.02 | locus YER111C, strain swi4, stronger effect = lower value 1 | locus YER155C, strain BEM2 (second series), stronger effect = lower value 1.01 | locus YER155C, strain BEM2, stronger effect = lower value 1 | locus YER167W, strain BCK2, stronger effect = lower value 1 | locus YFR010W, strain ubp6, stronger effect = lower value 1.01 | locus YGL078C, strain dbp3, stronger effect = lower value 1.01 | locus YGL086W, strain mad1, stronger effect = lower value 1.02 | locus YGL167C, strain pmr1, stronger effect = lower value 1 | locus YGL173C, strain kem1, stronger effect = lower value 1 | locus YGL227W, strain vid30, stronger effect = lower value 0.993 | locus YGL240W, strain doc1, stronger effect = lower value 1 | locus YGL248W, strain PDE1, stronger effect = lower value 1.01 | locus YGL253W, strain hxk2, stronger effect = lower value 1.01 | locus YGR078C, strain PAC10, stronger effect = lower value 1 | locus YGR135W, strain pre9, stronger effect = lower value 1 | locus YGR252W, strain gcn5, stronger effect = lower value 0.994 | locus YHR013C, strain ard1, stronger effect = lower value 0.988 | locus YHR027C, strain rpn1, stronger effect = lower value 1.01 | locus YHR030C, strain SLT2, stronger effect = lower value 1.01 and 1.03 | locus YHR079C, strain IRE1 (second series), stronger effect = lower value 1.01 | locus YHR079C, strain IRE1, stronger effect = lower value 1.03 | locus YHR094C, strain hxt1, stronger effect = lower value 1.01 | locus YHR129C, strain ARP1, stronger effect = lower value 1 | locus YHR142W, strain chs7, stronger effect = lower value 1.01 | locus YHR200W, strain rpn10, stronger effect = lower value 1.03 | locus YIL066C, strain RNR3, stronger effect = lower value 1.01 | locus YIL073C, strain SPO22, stronger effect = lower value 1.06 | locus YIL125W, strain kgd1, stronger effect = lower value 1.01 | locus YIR030C, strain dcg1, stronger effect = lower value 1.02 | locus YJL092W, strain hpr5, stronger effect = lower value 1 | locus YJL095W, strain BCK1 (second series), stronger effect = lower value 1 | locus YJL095W, strain BCK1, stronger effect = lower value 0.997 and 1.04 | locus YJL115W, strain asf1, stronger effect = lower value 1.01 | locus YJL129C, strain trk1, stronger effect = lower value 1 | locus YJL134W, strain LCB3, stronger effect = lower value 1.01 | locus YJL154C, strain vps35, stronger effect = lower value 1.01 | locus YJL164C, strain tpk1, stronger effect = lower value 0.999 | locus YJL166W, strain qcr8, stronger effect = lower value 1 | locus YJL168C, strain set2, stronger effect = lower value 1.01 | locus YJL187C, strain SWE1 (second series), stronger effect = lower value 1.01 | locus YJL187C, strain SWE1, stronger effect = lower value 1.01 | locus YJR043C, strain POL32, stronger effect = lower value 1.01 | locus YJR066W, strain TOR1, stronger effect = lower value 0.965 | locus YJR075W, strain HOC1, stronger effect = lower value 1.01 | locus YKL009W, strain mrt4, stronger effect = lower value 1.02 | locus YKL068W, stronger effect = lower value 1 | locus YKL085W, strain MDH1 (second series), stronger effect = lower value 1 | locus YKL085W, strain MDH1, stronger effect = lower value 1 | locus YKL160W, strain elf1, stronger effect = lower value 0.998 | locus YKL190W, strain CNB1, stronger effect = lower value 1.01 | locus YKR001C, strain vps1, stronger effect = lower value 1.05 | locus YKR026C, strain gcn3, stronger effect = lower value 1.01 | locus YKR091W, strain srl3, stronger effect = lower value 1 | locus YLL001W, strain dnm1, stronger effect = lower value 0.996 | locus YLL026W, stronger effect = lower value 0.999 | locus YLL041C, strain sdh2, stronger effect = lower value 1.01 | locus YLR027C, strain aat2, stronger effect = lower value 1.03 | locus YLR039C, strain RIC1, stronger effect = lower value 0.995 | locus YLR058C, strain SHM2, stronger effect = lower value 1 | locus YLR102C, strain apc9, stronger effect = lower value 1.01 | locus YLR113W, strain HOG1, stronger effect = lower value 0.982 | locus YLR221C, strain rsa3, stronger effect = lower value 0.999 | locus YLR258W, strain gsy2, stronger effect = lower value 0.997 | locus YLR262C, strain YPT6 (second series), stronger effect = lower value 0.991 | locus YLR262C, strain YPT6, stronger effect = lower value 1.02 | locus YLR268W, strain sec22, stronger effect = lower value 1.02 | locus YLR320W, strain mms22, stronger effect = lower value 1 | locus YLR330W, strain CHS5, stronger effect = lower value 1.01 | locus YLR342W, strain FKS1 (second series), stronger effect = lower value 1.02 | locus YLR342W, strain FKS1, stronger effect = lower value 1.01 | locus YLR357W, strain rsc2, stronger effect = lower value 1.02 | locus YLR370C, strain arc18, stronger effect = lower value 1 | locus YLR371W, strain rom2, stronger effect = lower value 1.02 | locus YLR384C, strain iki3, stronger effect = lower value 0.994 | locus YLR418C, strain cdc73, stronger effect = lower value 0.997 | locus YML016C, strain PPZ1, stronger effect = lower value 1.01 | locus YML032C, strain rad52, stronger effect = lower value 1.02 | locus YML120C, strain ndi1, stronger effect = lower value 1.01 | locus YML124C, strain tub3, stronger effect = lower value 1 | locus YMR058W, strain fet3, stronger effect = lower value 1.01 | locus YMR078C, strain ctf18, stronger effect = lower value 1.01 | locus YMR125W, strain sto1, stronger effect = lower value 1.01 | locus YMR129W, stronger effect = lower value 1 | locus YMR205C, strain PFK2, stronger effect = lower value 0.988 | locus YMR223W, strain ubp8, stronger effect = lower value 1.01 | locus YMR231W, strain pep5, stronger effect = lower value 1 | locus YMR263W, strain SAP30, stronger effect = lower value 1.01 | locus YMR307W, strain GAS1, stronger effect = lower value 1.03 | locus YNL067W, strain RPL9B, stronger effect = lower value 1 | locus YNL071W, strain lat1, stronger effect = lower value 1.01 | locus YNL128W, strain TEP1, stronger effect = lower value 1.03 | locus YNL153C, strain GIM3, stronger effect = lower value 1 | locus YNL183C, strain NPR1, stronger effect = lower value 0.987 | locus YNL209W, strain ssb2, stronger effect = lower value 1.01 | locus YNL233W, strain BNI4, stronger effect = lower value 0.996 | locus YNL248C, strain rpa49, stronger effect = lower value 0.958 | locus YNL250W, strain rad50, stronger effect = lower value 1 | locus YNL271C, strain bni1, stronger effect = lower value 1.01 | locus YNL298W, strain CLA4, stronger effect = lower value 1.02 | locus YNL307C, strain MCK1, stronger effect = lower value 1.03 | locus YNL322C, strain KRE1 (second series), stronger effect = lower value 0.998 | locus YNL322C, strain KRE1, stronger effect = lower value 1 | locus YNR049C, strain mso1, stronger effect = lower value 1.01 | locus YNR052C, strain pop2, stronger effect = lower value 1.01 | locus YOL006C, strain TOP1, stronger effect = lower value 1.02 | locus YOL012C, strain htz1 1.37 | locus YOL147C, strain pex11, stronger effect = lower value 1.01 | locus YOR001W, strain rrp6, stronger effect = lower value 1.02 | locus YOR061W, strain CKA2, stronger effect = lower value 1.02 | locus YOR069W, strain VPS5, stronger effect = lower value 1.01 | locus YOR070C, strain gyp1, stronger effect = lower value 1.02 | locus YOR080W, strain dia2, stronger effect = lower value 0.992 | locus YOR083W, strain WHI5, stronger effect = lower value 0.988 | locus YOR106W, strain vam3, stronger effect = lower value 1.01 | locus YOR136W, strain idh2, stronger effect = lower value 1.01 | locus YOR144C, strain elg1, stronger effect = lower value 1.02 | locus YOR184W, strain ser1, stronger effect = lower value 1.02 | locus YOR231W, strain MKK1, stronger effect = lower value 1.02 | locus YOR265W, strain rbl2, stronger effect = lower value 1.01 | locus YOR270C, strain vph1, stronger effect = lower value 1.02 | locus YOR290C, strain snf2, stronger effect = lower value 0.982 | locus YOR316C, strain cot1, stronger effect = lower value 1.01 | locus YPL051W, strain arl3, stronger effect = lower value 1.04 | locus YPL055C, strain LGE1, stronger effect = lower value 1.01 | locus YPL078C, strain atp4, stronger effect = lower value 1.01 | locus YPL106C, strain sse1, stronger effect = lower value 0.987 | locus YPL240C, strain hsp82, stronger effect = lower value 0.997 | locus YPL241C, strain CIN2, stronger effect = lower value 1.01 | locus YPL256C, strain CLN2, stronger effect = lower value 1.02 | locus YPR119W, strain clb2, stronger effect = lower value 1.01 | locus YPR141C, strain kar3, stronger effect = lower value 1 | locus YPR163C, strain tif3, stronger effect = lower value 1.03 | locus YPR167C, strain met16, stronger effect = lower value 1.01 | strain wtn01, stronger effect = lower value 1.03

Reference: PubChem BioAssay AID1159580 (chemical genetic matrix, 2015)
